In PubChem BioAssay AID623911 (Vanderbilt High Throughput Screening Facility, 2012) one finds manual score data, which are given here for 107 compounds.

Structures are written as SMILES. In all, about 2,100 compounds went through this assay and about 770 (37%) were called active. This is one part of the list. Unmarked numbers belong to inactive results.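 How the source made its calls: active means by-eye trace score of 1 for enhancers or -1 for inhibitors, so actives lie on both sides (some results past the limit were not filed as active); inactive means score 0, or 3 fluorescent, or 4 baseline rise.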

Chain of G protein-activated inward rectifier potassium channel 2 (Homo sapiens) + G protein-activated inward rectifier potassium channel 1 (Homo sapiens) (P48051 whole entry, looked up): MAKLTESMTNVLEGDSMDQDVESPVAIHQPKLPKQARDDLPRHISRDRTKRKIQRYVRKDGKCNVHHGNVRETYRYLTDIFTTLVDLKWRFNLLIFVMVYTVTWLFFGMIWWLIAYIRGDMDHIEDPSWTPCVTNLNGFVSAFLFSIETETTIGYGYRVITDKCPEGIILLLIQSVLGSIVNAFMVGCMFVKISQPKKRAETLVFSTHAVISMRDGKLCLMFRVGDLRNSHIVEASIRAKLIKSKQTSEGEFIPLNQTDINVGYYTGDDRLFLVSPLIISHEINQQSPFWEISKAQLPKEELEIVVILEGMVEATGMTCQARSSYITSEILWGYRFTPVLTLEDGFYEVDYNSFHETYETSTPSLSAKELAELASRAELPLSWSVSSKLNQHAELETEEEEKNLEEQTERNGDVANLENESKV
Chain of G protein-activated inward rectifier potassium channel 2 (Homo sapiens) + G protein-activated inward rectifier potassium channel 1 (Homo sapiens) (P48549 whole entry, looked up): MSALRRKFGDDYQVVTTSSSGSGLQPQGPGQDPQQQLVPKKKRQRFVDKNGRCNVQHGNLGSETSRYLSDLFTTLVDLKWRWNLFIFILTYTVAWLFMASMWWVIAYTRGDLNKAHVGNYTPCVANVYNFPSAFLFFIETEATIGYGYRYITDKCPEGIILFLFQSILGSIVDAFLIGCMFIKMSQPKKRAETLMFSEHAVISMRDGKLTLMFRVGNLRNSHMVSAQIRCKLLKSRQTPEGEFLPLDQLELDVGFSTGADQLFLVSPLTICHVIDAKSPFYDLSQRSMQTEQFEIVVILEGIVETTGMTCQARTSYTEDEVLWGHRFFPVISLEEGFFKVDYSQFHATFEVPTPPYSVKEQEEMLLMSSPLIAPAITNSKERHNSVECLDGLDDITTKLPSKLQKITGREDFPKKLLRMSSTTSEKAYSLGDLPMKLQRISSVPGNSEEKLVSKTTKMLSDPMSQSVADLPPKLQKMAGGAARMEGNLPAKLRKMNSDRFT

The assay addresses G protein-activated inward rectifier potassium channel 2 (Homo sapiens) + G protein-activated inward rectifier potassium channel 1 (Homo sapiens) (UniProt P48051+P48549). Nature of the assay: GIRK1/2 thallium flux modulators, retest, confirmation, cell-based, HEK293 rmGlu8/hGIRK1/2, FluoZin-2 (AID 623911). The following applies: HEK293 rmGlu8/hGIRK1/2, thallium flux FluoZin-2; actives lie on both sides; glutamate co-added at its EC20 level.
As for `S=c1[nH]nc(COc2ccccc2)n1C1CCCCC1`, the manual score was 0. Then `COc1c(Cl)cc(Cl)cc1CNCCNCC(C)O` (configuration not stated), with 1 (active); and `COc1ccc(C(=O)C2C(c3ccc(-c4ccccc4[N+](=O)[O-])o3)NC(=O)NC2(O)C(F)(F)F)cc1` (configuration not stated), with -1 (active); and `O=C(Nc1ccc(F)cc1)c1cccc2c1C(=O)N(Cc1ccccn1)C2`, with 0.

As for `CC(C)(C)NC(=O)C(c1ccncc1)N(C(=O)c1csnn1)c1ccccc1` (configuration not stated), the manual score is 0. Under `CNC(=S)SCCOc1ccc(C)cc1` stands 3. Then `O=C(NC(=S)N1CCCCC1)C12CC3CC(CC(C3)C1)C2`, with 0.5.

For the compound `CN(C(=O)CSC1=Nc2ccccc2C2=NC(c3ccccc3)C(=O)N12)C1CCCCC1` (configuration not stated), the manual score is -1 (active). Then `O=C1NC(=S)SC1=C1CCCCCC1`, with 1 (active); and `CCn1c(N)c(C(=O)NCc2ccco2)sc1=S`, with 0. Under `COc1ccc(CNC(=O)C(C#N)c2nc3ccccc3nc2N2CCCC2)cc1` (configuration not stated) stands 3; under `Cc1ccc(CSc2ncnc3c2cnn3-c2ccc(C)cc2)cc1`, 1 (active). Then `CCN(CC)S(=O)(=O)c1csc(C(=O)NCc2ccccc2)c1`, with 0. On to `Oc1c(C=NCc2ccncc2)sc2ccccc12`, for which the manual score is 1 (active). Then `Cc1ccc([N+](=O)[O-])cc1NC(=S)NC(=O)c1ccco1`, with 1 (active). Then `Cc1csc(NC(=O)C(Cc2ccccc2)n2cccc2)n1` (configuration not stated), with 0. In the case of `CC(=O)C1=C(C)NC(SCc2ccc(C#N)cc2)=C(C#N)C1c1ccco1` (configuration not stated), the manual score is -1 (active). Turning to `COc1ccccc1C(c1nnnn1CCc1ccccc1)N1CCCCCC1` (configuration not stated), the manual score is -1 (active).

Regarding `O=[N+]([O-])c1ccc(/C=N/NC(=S)Nc2ccccc2F)o1`, the manual score is 1 (active). Under `CSc1nc(N2CCOCC2)c2c(c1C#N)CC(C)(C)OC2` stands -0.5; under `Cc1ccc(-c2nnn(CC(=O)NC3CC4CCC3C4)n2)cc1` (configuration not stated), 1 (active); under `CC(Sc1nnnn1C)C(=O)Nc1ccc(Oc2ccccc2)cc1` (configuration not stated), 1 (active). Take `CCN(CC)C(=O)CN(c1ccc2c(c1)OCO2)S(C)(=O)=O`: the manual score was 0.

Regarding `COC(=O)c1cc(NC(=O)c2ccoc2C)cc(C(=O)OC)c1`, the manual score is 0. Then `NC(=O)CSc1ncnc2c1cnn2Cc1ccccc1`, with 0.

Consider `CNC(=O)c1ccc2nc(NC(C)=O)sc2c1`, for which the manual score is -0.5. Then `CC(C)(C)C(=O)/C=c1\[nH]c(=O)/c(=C\c2ccc(F)cc2)s1`, with 0; and `CC1(C)NC(=O)N(CC(O)COc2ccc(-c3ccc(C#N)cc3)cc2)C1=O` (configuration not stated), with 0. Then `CCCCn1nc(C(=O)N2CCc3ccccc32)c2ccccc2c1=O`, with -1 (active); and `Cc1noc(C)c1CSc1nc2ccccc2c(=O)n1-c1ccc(F)cc1F`, with 0; and `CCOC(=O)c1c(C)[nH]c2c1cc(O)c1ccccc12`, with 0.

Consider `COc1ccc2cc(C(=O)Nc3ccccc3)sc(=O)c2c1OC`, for which the manual score is 0. Under `CC(/C=C/c1ccccc1)=N/NC(=O)c1cc([N+](=O)[O-])cc([N+](=O)[O-])c1` stands 0; under `CCc1nc2cc(Cl)c(Cl)cc2[nH]1`, 1 (active); under `CSc1ccccc1NC(=O)Nc1ccc(Cl)cc1`, 1 (active). Under `S=c1[nH]nc(-c2ccccn2)n1/N=C/c1ccc(Br)s1` stands 1 (active). Under `Cc1ccc(C)c(NC(=S)N=Nc2c(O)n(C)c3ccc(S(=O)(=O)N4CCOCC4)cc23)c1` stands 0; under `C=CCN(CC=C)S(=O)(=O)c1ccc(NC(=S)NC(=O)c2ccco2)cc1`, 0; under `CCOc1ccccc1Nc1nnc(Cc2ccccc2Cl)c(=O)[nH]1`, 1 (active). Turning to `CC1(C)Cc2ccccc2C(/C(=N\Nc2cccc(Cl)c2)C(N)=O)=N1`, the manual score is 0. Under `O=C(NC(=S)Nc1nc2ccccc2s1)c1cccs1` stands 0.5. `O=C(N/N=C\c1cc(Br)c(Br)o1)c1cncc(Br)c1`: the manual score is 1 (active).

Consider `COc1ccc(C(C)N2CC34C=CC(O3)C(C(=O)OCC(C)C)C4C2=O)cc1` (configuration not stated), for which the manual score was 0.

On to `CCC(=O)Oc1ccc(C/C(=N\O)c2ccc(O)cc2O)o1`, for which the manual score was 0. Turning to `N=c1n(CCN2CCCCC2)c2ccccc2n1CC(O)COc1ccccc1` (configuration not stated), the manual score is -1 (active). Under `CCn1c(=O)cc(OCC(=O)Nc2cccc(C)n2)c2ccccc21` stands 0; under `CCCOC(=O)NC(CC)COC(=O)Nc1cccc(C)c1C` (configuration not stated), 0; under `CCC(C)NC(=O)c1ccccc1NC(=O)Nc1ccccc1` (configuration not stated), 0. Then `CN=C1S/C(=C\c2cc(C)n(-c3ccccc3F)c2C)C(=O)N1C`, with 0; and `CC(C)(C)CC(=O)Nc1ccc(C(N)=O)cc1`, with 0. In the case of `CCOc1ccccc1-c1c2cc(O)c(=O)cc-2oc2cc(O)c(O)cc12`, the manual score is 0. Then `O=C(Cc1ccccc1)N/N=C/c1cccn1-c1ccc([N+](=O)[O-])cc1`, with 1 (active); and `Cn1cc(CCC(=O)NCc2ccc3c(c2)OCO3)c2ccccc21`, with 0. Take `Cc1ccc2cccc(Oc3nnnn3-c3ccccc3)c2n1`: the manual score is -1 (active).

As to `S=c1nc(-c2ccc(Br)cc2)oc2c1CCCC2`, the manual score is 1 (active). Then `CCOC(=O)c1c(NC(=S)NCCc2ccccc2)sc2c1CC(C(C)C)OC2` (configuration not stated), with 0. Under `O=C(NC(=S)N(CCc1ccccc1)CCc1ccccc1)c1ccco1` stands 1 (active); under `CCCn1c(SCc2nc3sc(C)c(C)c3c(=O)[nH]2)nc2ccccc2c1=O`, 0. Then `CCOC(=O)C1=C(CC)Nc2ccccc2N=C1NC(=O)c1ccc(S(=O)(=O)N(C)C)cc1`, with 0. As to `CCN(CC)CCCN1C(=O)c2oc3ccccc3c(=O)c2C1c1cccs1` (configuration not stated), the manual score is 1 (active). Then `Cc1cccc(NC(=S)N2CCC(C(=O)c3ccc(F)cc3)CC2)c1C`, with 0; and `O=C(CCSCc1cccc(Cl)c1)NCCc1ccc(Cl)cc1`, with 1 (active). Then `Cc1cccc(-n2c(-c3csc(C(C)C)c3)n[nH]c2=S)c1`, with 0; and `CCc1cc2cc(C)ccc2nc1SCC(=O)N1CCN(C(=O)c2ccco2)CC1`, with 0.

Take `CCOC(=O)C1CCN(C(=O)CN(c2ccc(Cl)c(C(F)(F)F)c2)S(C)(=O)=O)CC1`: the manual score is 0. Then `NS(=O)(=O)c1ccc(NC(=O)C2COc3ccccc3O2)cc1` (configuration not stated), with 0. Under `O=C(CSCC(=O)N1CCCCC1)Nc1nc(-c2ccc(Cl)s2)cs1` stands 0; under `CC(C)Oc1ccccc1C1Nc2ccccc2C(=O)N1c1ccc2c(c1)OCCO2` (configuration not stated), 0. Then `S=C(NCc1cccs1)Nc1cccc(Cl)c1`, with 1 (active); and `CC1CCCC(NC(=O)Nc2cccs2)C1C` (configuration not stated), with 1 (active); and `CC(C)N(CCn1c(=S)[nH]c2ccccc2c1=O)C(C)C`, with 0.

Consider `CCOC(=O)c1cccc(-n2c(C)cc(C=O)c2C)c1`, for which the manual score was 0. Then `CCCCn1nnc(NC(=S)NC(=O)c2ccc(-c3cccc(Cl)c3Cl)o2)n1`, with 0.5; and `C/C(=N/NC(=O)c1cc(Cl)ccc1O)C12CC3CC(CC(C3)C1)C2`, with 0.

For `S=C1Nc2cc(Cl)ccc2Sc2ccccc21`, the manual score is 0.5. With `CC(C)CC(NS(=O)(=O)c1ccc2c(c1)oc(=O)n2C)C(=O)NC1CCCc2ccccc21` (configuration not stated), the manual score is 0. With `Cc1c(N2C(=O)CS/C2=N\N=C\c2ccccc2O)c(=O)n(-c2ccccc2)n1C`, the manual score was 0. Under `CC(C)CC(=O)NC(=S)N(Cc1ccccc1)Cc1ccccc1` stands 1 (active). Turning to `COCC(C)OC(=O)c1c(N)n(CC(C)C)c2nc3ccccc3nc12` (configuration not stated), the manual score was 0. Then `CCCN1C(=O)/C(=C/c2ccc(C)s2)NC1=S`, with 1 (active); and `Cc1ccccc1OCC(=O)NNC(=S)NC(=O)c1ccco1`, with 1 (active).

As to `O=C(NNC(=S)Nc1cccc(C(F)(F)F)c1)c1cccc(Cl)c1`, the manual score was 0.5. Then `O=C(N/N=C\c1ccc(Cl)s1)c1cccs1`, with 1 (active); and `COc1ccc2occ(C(=O)c3ccc(N=C(C)N(C)C)cc3)c2c1`, with -1 (active). Then `COc1ccc(C(=O)NNC(=S)NC(=O)c2ccco2)cc1`, with 1 (active); and `O=C(NC(=S)Nc1nc2c(s1)CCCC2)c1ccccc1`, with 0; and `COc1ccc(NC(=O)Nc2ccccc2OC)cc1`, with 0. In the case of `COc1ccc(-c2c(S(=O)(=O)c3ccccc3)cnn2-c2ccccc2)cc1`, the manual score was -1 (active).

With `O=C(CSc1nc2ccccc2c(=O)n1CC1CCCO1)N1CCN(c2ccccc2)CC1` (configuration not stated), the manual score was 0. Under `COc1cc2c(C(=O)N3CCN(C4CCCCC4)CC3)cn(CC(C)C)c(=O)c2cc1OC` stands -1 (active); under `CCOC(=O)C1CCCN(c2ncnc3c2oc2ccccc23)C1` (configuration not stated), -1 (active); under `CC(C)(C)OC(=O)COc1cc(O)c2c(=O)cc(-c3ccccc3)oc2c1`, 0. Then `O=C(c1oc(=O)c2ccccc2c1-c1ccccc1)N1CCN(C2CCCCC2)CC1`, with -1 (active). For the compound `CC1CCC(n2c(=S)[nH]c3ccccc3c2=O)CC1` (configuration not stated), the manual score was 0.5. Then `Cn1c(=O)c(NCCc2ccccc2)c2c3c(cccc31)C(=O)c1ccccc1-2`, with 3; and `CCc1c(O)nc(SCC(=O)Nc2ccc(OC)cc2)n(C2CCCCC2)c1=O`, with 0; and `CNC(=S)N/N=C(\C)c1ccc(C)c(C)c1`, with 0.

For the compound `Cc1cc(N2CCN(c3ccccc3)CC2)nc(NCc2ccccc2)n1`, the manual score was 0. Turning to `CC(=O)Nc1ccc(Oc2ncccn2)cc1`, the manual score is 0.

On to `CSC(=O)NC12CC3CC(CC(C)(C3)C1)C2`, for which the manual score was 0. Consider `CCc1ccc(NCc2cc3c(C)nn(-c4ccccc4)c3[nH]c2=O)cc1`, for which the manual score was 0. Then `COc1ccc(NC2=NC(=S)N(c3ccccc3C)C23CCCCC3)cc1`, with 1 (active). Then `CCCN1CCC(NC(=O)Nc2ccc(F)cc2F)CC1`, with 0; and `Cc1cccc(OCC(=O)NC(=S)Nc2ccccc2N2CCOCC2)c1`, with 0. Consider `Brc1ccc(-c2nnc3c4ccccc4nc(N4CCOCC4)n23)cc1`, for which the manual score is 0. For the compound `Cc1ccc(OCC(=O)Nc2ccc(C)c(S(=O)(=O)N3CCCCC3)c2)c([N+](=O)[O-])n1`, the manual score is 1 (active).

Turning to `O=S(=O)(Nc1ccc2nc(C(F)(F)F)[nH]c2c1)c1ccccc1`, the manual score was 1 (active).
